# Pf Dd2 growth: inhibitors of Plasmodium falciparum Dd2 growth | Potency, µM (top dose mostly 28.9 µM), without a hit: top-dose activity, negative = inhibition, most hits filed as inhibitors | AID 1347417 | 120,000 tested, 4.3% active | P. falciparum Dd2 growth, SYBR Green, 72 h; active = well fitted inhibition curve with a large enough effect;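 also: plate controls were DMSO vehicle for no effect and reference drug for full effect; nearly all actives have a fitted effect of over 65% in size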
#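 Infected erythrocytes (Dd2, 0.3% parasitemia, 2.5% hematocrit final) are added to compound in RPMI-1640/Albumax II medium, grown 72 h at 37C in low oxygen, then lysed with saponin/Triton-X containing SYBR Green and read by fluorescence.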
# An asterisk follows results filed as active; i = inactive; ! = a repeat was not active; [ ] = another dose, or the depositor's remark. Many of the other results were omitted from the sample, so hits are more common in it than they were. Potency is read from the fitted curve at half-maximal effect.
SMILES,Pf Dd2 growth
CCC(Sc1nc2ccccc2c2nc(CCn3cncc3C)nn12)C(=O)Nc1cccc(OC)c1 (stereo not given),7.08µM*
COCCOc1ccc(C(=O)N[C@@H]2CN(C(=O)Nc3cccc(OC)c3)CCC[C@H]2O)cc1,-17.6%
COc1ccc(Cn2c(CCC(=O)Nc3cc(C)cc(C)c3)nc3cccnc32)cc1,-20.5%
Cc1ccc(F)cc1S(=O)(=O)N1C[C@@H](C)[C@@](C)(O)C1,-9.8%
CCOC(=O)C1=C(CN2CCN(c3ccc(OC)cc3)CC2)NC(=O)NC1c1ccc(Cl)cc1 (stereo not given),-16.5%
COc1ccc(NC(=O)CSc2cc(-c3ccccc3)nc(C)n2)cc1,20.0%
Cc1ccc(NC(=O)C2CC(=O)N(c3n[nH]c4cccc(F)c34)C2)c(C)c1 (stereo not given),11.5%
Cc1cccc(C)c1NC(=O)c1nc(S(C)(=O)=O)ncc1N(Cc1ccc(F)cc1)Cc1ccco1,-22.7%
O=C([C@@H]1C[C@H](F)CN1S(=O)(=O)c1ccc(F)cc1F)N1CCCCC1,40.8%
COc1ccc(-c2nc(C)nc3c2CCN(C(=O)c2ccc4c(c2)OCO4)CC3)cc1,i
CC(C)CN(CCCNC(=O)CN1C(=O)COc2ccc(S(=O)(=O)N3CCCCCC3)cc21)CC(C)C,11.2µM*
Cc1nc(-c2c3n(c(=O)n(CC(=O)Nc4ccccc4Cl)c2=O)CCCC3)no1,7.3%
CCN(C(=O)Cn1nc(Cc2ccncc2)c2ccccc2c1=O)c1cccc(Cl)c1,11.2µM*
COc1ccc(NC(=O)c2sc3nc4c(cc3c2N)CCCCCC4)c(OC)c1,-12.6%
Cc1ccc(-c2n[nH]c3c2C(c2cccc(O)c2)N(c2ccc(C(=O)O)cc2)C3=O)cc1 (stereo not given),20.6%
CC1Oc2ccc(NC(=O)COc3ccccc3)cc2CN(Cc2ccccc2)C1=O (stereo not given),i
CNc1nc(C(=O)N2CCC3(CCC(=O)N(CC4CCCO4)C3)CC2)cs1 (stereo not given),0.6%
COCCN1CCCCCC(O)c2cc(C(=O)NCCc3ccncc3)ccc21 (stereo not given),-3.0%
CC1=C[C@@H](CO)[C@H](C(C)C)C[C@H]1Cc1nnc(-c2ccncc2)o1,i
Cn1nccc1C(=O)N1CCC2(CC1)CC(N(C(=O)c1ccccc1)C1CC1)CCO2 (stereo not given),i
COc1ccc(Cl)cc1NC(=O)CSC1=Nc2ccccc2C2=NC(CC(=O)NCc3cccs3)C(=O)N12 (stereo not given),11.2µM*
Cc1nc([C@H]2CCN(CC(C)C)C[C@H]2NC(=O)C2CCOCC2)n[nH]1,33.0%
COc1ccc(C(=O)N2CCc3nc(C(C)C)nc(-c4ccc(O)cc4)c3C2)cc1,8.91µM*
COc1ccccc1NC(=O)c1c(NC(=O)COc2ccccc2)sc2c1CCCCC2,-3.3%
CCOc1cc(C2c3c(oc4ccccc4c3=O)C(=O)N2Cc2ccc(OC)cc2)ccc1O (stereo not given),-4.7%
SMILES,Pf Dd2 growth
CCCC(=O)N1CCN(C2CCN(CCC(C)C)C2=O)CC1 (stereo not given),-0.5%
COc1cc(C2c3c(oc4ccccc4c3=O)C(=O)N2Cc2ccc(C)cc2)ccc1O (stereo not given),14.9%
C[C@]1(O)CCN(C(=O)c2cccc(Oc3ccccc3)c2)C[C@@H]1O,8.6%
CC(C)N1CC2CCC(C1)N2Cc1cccc(C#N)c1,-8.4%[44.1 µM]
Cc1sc2c(c1C)c(=O)n(-c1ccc(Cl)cc1)c(=O)n2Cc1cc(=O)n2ccccc2n1,i
COc1ccc(CC(=O)N2CCC(c3n[nH]c(=O)n3Cc3ccc(OC)cc3)CC2)cc1,12.6µM*
Cn1cnc(S(=O)(=O)N2CCCC(C(=O)NCCCN3CCCCCC3)CCNC(=O)CC2)c1 (stereo not given),-9.5%
CC(C)N1C[C@H](O)C[C@H]1c1nnc2n1CCN(C(=O)CC1CCCC1)CC2,-16.6%
CC(C)CCNC(=O)C1CCN(C(=O)c2cc3sccc3n2Cc2ccc(Cl)cc2)CC1,12.6µM*
COc1ccc2cnn(CC(=O)NC3CCCc4c3[nH]c3ccccc43)c(=O)c2c1OC (stereo not given),i
COC(=O)c1sccc1S(=O)(=O)N(CC(=O)Nc1ccccc1F)c1ccccc1,55.4%
O=C(c1ccc(-c2ncc3cnc(-c4ccccc4)cn23)cc1)N1CCS(=O)(=O)CC1,i
Cn1ncc2c(C(=O)NC3CC3)cc(-c3ccc(F)cc3)nc21,33.8%
Cc1c(CC(=O)NC2CCOCC2)c2c(n1CCc1ccccc1)CCCC2=O,10µM*
CC(=O)NCCOc1ccc(C(=O)N2CCC3(CCNCC3)CC2)cc1,-4.0%
O=C(OCc1ccccc1)N1CCCN(c2cc(C3CC(O)C3)ncn2)CC1 (stereo not given),-12.9%
COCCN1CCC(N2CCN(C(=O)c3cc(C)ccc3C)CC2)C1=O (stereo not given),-8.8%
O=C(c1ccccc1Cl)N1CCn2c(nn(-c3ccc(F)cc3)c2=O)C1,-10.3%[44.1 µM]
COc1cccc(NC(=O)Cn2cc(C(=O)c3ccc(C)cc3)c(=O)c3cc(OC)ccc32)c1,-19.3%
CCC(CC)C(=O)NC[C@@H]1C=C(C)[C@H](Cc2nc3ccccc3n2C)C[C@H]1C(C)C,11.2µM*
COc1ccc(Nc2nc(-c3c(C)noc3C)cc3cc(CO)oc23)cc1OC,7.94µM*
c1csc(-c2nc3ccncc3[nH]2)c1,17.8µM*!
Cc1nn(C)c(C)c1CCN(C)C(=O)c1ccc(N2CC3CC(C2)[C@H]2CCCC(=O)N2C3)nc1 (stereo not given in full),2.2%
CCOc1ccccc1NC(=O)c1c(NC(=O)Cc2ccccc2)sc2c1CCCC2,24.7%
C[C@@H]1CN(Cc2nnnn2CC(=O)NC2CCN(Cc3ccccc3)CC2)C[C@H](C)O1,-6.1%
SMILES,Pf Dd2 growth
CC(=O)N1CCCC(c2nc(C(C)C)no2)CCNC(=O)CC1 (stereo not given),9.8%
CCc1ccc(-c2cn3c(n2)sc2cc(C(=O)NCC(C)c4ccccc4)ccc23)cc1 (stereo not given),-1.5%
O=C1CCN(S(=O)(=O)c2ccccc2)CCCN(Cc2ccccn2)CCN1,i
CN(CC1CCCO1)c1ccc(C(=O)N2CCC(N3CCOCC3)CC2)cn1 (stereo not given),-7.9%
NC(=O)c1cccc(CN2CCC3(CC2)Cc2ccccc2N(C(=O)c2ccc(Cl)cc2)C3)c1,11.2µM*
COc1ccc(C(=O)N2CCC(Oc3cccnc3)C2)cc1 (stereo not given),-3.5%
O=C(CC1CCOCC1)N1CCN(Cc2cccc(F)c2)CC1,47.8%
CC(=O)N1CCC(N2CC[C@H](CO)[C@H](NC(=O)C3CC3)C2)CC1,4.8%
Cn1cc(S(=O)(=O)c2ccccc2)c(=O)c2cc(F)c(N3CCCCC3)cc21,0.9%
O=C1CC2(CCN(C(=O)c3ccc(C(F)(F)F)cc3)CC2)Oc2cc(Cl)ccc21,-4.1%
CC(C)CN1C(=O)c2cccn2CC1C(=O)NCCCN1CCN(C)CC1 (stereo not given),17.4%
CCc1nncn1C1CCN(S(=O)(=O)c2ccc(F)c(Cl)c2)CC1,i
CCc1ccc(NC(=O)Cn2c(-c3cnccn3)nc(C)c(C)c2=O)cc1,i
CNC(=O)[C@@H]1CN(Cc2ccc3cc[nH]c3c2)C[C@H]1c1nc(C)no1,-5.1%
COC(=O)[C@@H]1Cc2c([nH]c3ccccc23)[C@H]2C[C@@H](N3CCCCC3)C[C@@H](c3ccccc3F)N21,3.98µM*
Cc1cccc(NC(=O)Cn2c(=O)c(-c3noc(C)n3)c3n(c2=O)CCCCC3)c1,21.8%
CC(C)NC(=O)c1ccc2c(c1)C1(CCN(CC3CC3)C1)CN2Cc1ccccc1 (stereo not given),i
Cc1ccc(C)c2c(C)c(C(=O)N3CCCC(O)(CN4CCCC4)C3)[nH]c12 (stereo not given),11.2µM*
COc1ccc(NC(=O)N2Cc3[nH]cnc3C[C@H]2c2nc(-c3ccc(OC)cc3)no2)cc1,i
COc1ccc(C(=O)N2CCC(N3CCCOC3=O)CC2)cc1,11.6%
CN1CCCCCC(O)c2cc(C(=O)NCCc3c[nH]c4ccccc34)ccc21 (stereo not given),12.6µM*
O=C(NCCN1CCOCC1)C1Cn2cccc2C(=O)N1Cc1ccccc1 (stereo not given),24.7%
O=C(NCCc1ccc(F)cc1)C1CCCN1c1nc2ncccc2o1 (stereo not given),-9.8%
CN1C[C@H](NCc2cccnc2)CCC[C@@H](C(=O)NC2CC2)CC1=O,4.4%[44.1 µM]
O=C(Cc1c[nH]c2ccccc12)N1CCC(Oc2ccc(-c3noc(C4CC4)n3)cc2)C1 (stereo not given),0.1%[5.79 µM]
